Measurements: PubChem BioAssay AID488941 (The Scripps Research Institute Molecular Screening Center, 2010)
This is one part of the list. Activity calls are given as the source filed them.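 How the source made its calls: active means mean activation above a set limit taken from an earlier procaspase-7 screen; inactive means the rest.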

target: Caspase-7 (Homo sapiens) (UniProt P55210); test: procaspase-7 activators, counter-screen for procaspase-3 activator project, biochemical, absorbance, triplicate, human (AID 488941); details: recombinant procaspase-7, Ac-DEVD-pNA absorbance; at 8.5 µM; stronger effect = higher value; asp23/198/206-to-Ala mutant, cannot self-cleave;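 further: 0% = DMSO wells and 100% = DMSO plus 5 µM procaspase-7 enzyme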
Sequence (P55210 whole entry D23A/D198A/D206A): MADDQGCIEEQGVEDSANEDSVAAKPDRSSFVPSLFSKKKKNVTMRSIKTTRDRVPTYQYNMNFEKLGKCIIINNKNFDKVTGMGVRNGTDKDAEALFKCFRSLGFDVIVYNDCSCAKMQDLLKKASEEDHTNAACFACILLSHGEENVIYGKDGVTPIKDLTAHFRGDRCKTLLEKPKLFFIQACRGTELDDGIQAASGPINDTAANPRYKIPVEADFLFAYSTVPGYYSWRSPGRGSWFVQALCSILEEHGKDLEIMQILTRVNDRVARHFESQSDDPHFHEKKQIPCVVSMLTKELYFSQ

| Compound | activation |
| --- | --- |
| Cc1nn(C)cc1CNC(=O)Nc1ccc(Cl)cc1 | 1.34% (inactive) |
| COc1ccc2nc(Nc3nc4ccc(NC(C)=O)cc4s3)sc2c1 | -1.13% (inactive) |
| COc1ccccc1NS(=O)(=O)c1ccc(C(=O)N2CCN(c3ccccc3O)CC2)cc1 | 0.45% (inactive) |
| COC(=O)c1cnc(Nc2cc(C)ccc2OC)c2ccccc12 | -21.2% (inactive) |
| COc1ccc(CCNC(=O)COC(=O)c2ccc[nH]c2=O)cc1 | 3.85% (inactive) |
| CCOc1ccc2nc(NCCNS(=O)(=O)c3ccccc3)c(C#N)cc2c1 | -21% (inactive) |
| O=C(CCNS(=O)(=O)c1ccccc1C(F)(F)F)NCc1ccc2c(c1)OCO2 | 1.59% (inactive) |
| COC(=O)Cc1cc(=O)oc2c(C)c(O)ccc12 | -20.2% (inactive) |
| Oc1ccccc1C1=NN(c2ccccc2)C(c2ccccc2)C1 (stereo unspecified) | -21.3% (inactive) |
| CN1CCN(CCCNC(=O)c2ccc(/C=C3\Oc4ccccc4N(Cc4ccc(Cl)cc4)C3=O)cc2)CC1 | -19.9% (inactive) |
| COc1ccc(-c2sc3ccc(OC)cc3c2C#Cc2ccccn2)cc1 | 6.29% (inactive) |
